# According to article PMC11442847:
# Legend:
# Experiment in all cases: cross-linking mass spectrometry
# Conditions in all cases: DSSO, not determined
# [1] = target: ATP1B3 (UniProt P54709)
# [2] = target: DIP2B (UniProt Q9P265)
# [3] = target: INPP5F (UniProt Q9Y2H2)
# [4] = target: ITPR2 (UniProt Q14571)
# [5] = target: NMI (UniProt Q13287)
# [6] = target: S100A6 (UniProt P06703)
# [7] = target: SLC44A1 (UniProt Q8WWI5)
# [8] = target: WAC (UniProt Q9BTA9)
substance,measurement,setting,value
"PLS3, P13797",cross-linked residues,[1],K42 - K182
"PLK3, Q9H4B4",cross-linked residues,[2],K217 - K118
"B2M, P61769",cross-linked residues,[3],K39 - K352
"OAS2, P29728",cross-linked residues,[4],K388 - K954
"RNASEH1, O60930",cross-linked residues,[5],K236 - K156
"TPD52L2, O43399",cross-linked residues,[6],K175 - K47
"KNTC1, P50748",cross-linked residues,[7],K859 - K145
"CENPN, Q96H22",cross-linked residues,[8],K245 - K175
